The molecules below were run on Wnt5a (protein binding on small-molecule microarray) (assay: small molecules binding Wnt5a protein – biophysical, small-molecule microarray, 635/667 nm fluorescence, primary screen (AID 1142;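 note: fluorescence read at 667 nm with signal to noise per printed feature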)). Settings: 635 nm fluorescence, higher = more signal.

Row | Compound | composite z-score
1 | C=CCN1C(=O)[C@@]2(Cc3ccccc31)N=C(c1ccc(OCCCO)cc1)O[C@H]2c1ccccc1 | 0.344
2 | [N-]=[N+]=Nc1ccccc1[C@@H]1OC(c2ccc(OCCCO)cc2)=N[C@]1(CCS(=O)(=O)c1ccccc1)C(N)=O | 0.903
3 | CN(C)C(=O)[C@@]1(CCS(=O)(=O)c2ccccc2)COC(c2ccc(OCCCO)cc2)=N1 | 0.623
4 | CCOC(=O)C[C@H]1[C@H](OC(=O)c2cc3ccccc3oc2=O)[C@@H](NC(=O)c2ccccc2)c2cc(OCCCO)ccc2N1C(=O)c1ccc2ccccc2n1 | 0.343
5 | C=CCOC(=O)[C@H]1[C@@H]2C(=O)O[C@@H](c3ccccc3)[C@@H](c3ccccc3)N2[C@@H](c2ccc(OCCOC(=O)[C@H]3C[C@H]4C(=O)N[C@@H](CCCCNC(C)=O)C(=O)N4[C@H]3c3cccc(OCCO)c3)cc2)[C@]12C(=O)Nc1ccccc12 | 0.791
6 | CC(C)C(CO)N1C(=O)[C@@H]2C3C(=O)OCCC/C=C\[C@H]3OC23C=CCN(CCN2CCOCC2)C(=O)[C@@H]13 (some centres undefined) | 0.0992
7 | O=C(NCCN1CCOCC1)C1N=C(c2ccc(OCCCO)cc2)N(c2ccccc2)O1 (centres undefined) | 0.889
8 | COC(=O)[C@@]1(Cc2ccccc2)[C@H]2c3cc(C(=O)N4CCCC4)n(Cc4ccc(S(C)(=O)=O)cc4)c3C[C@H]2CN1C(=O)c1ccccc1 | -0.0831
9 | O=C1[C@@]23C=C(Br)[C@H](C[C@@H]2CCOC3)[C@@]12CO2 | -0.0248
10 | O=C(c1ccccc1)N1C(=O)[C@]2(COC(c3ccc(OCCCO)cc3)=N2)Cc2ccccc21 | 0.363
11 | Cc1nc2cc(Br)ccc2c(=O)o1 | 0.119
12 | CCCCC(CC)C(O)C1C=CC2C(=O)N(Cc3ccccc3)C(=O)C2N1n1cnnc1 (centres undefined) | -0.205
13 | CC(C)C(O)C1C=CC2C(=O)NC(=O)C2N1Nc1ccc(Cl)cc1Cl (centres undefined) | -0.0055
14 | COCCOC(=O)N1C(=O)[C@@]2(c3ccccc31)[C@H](c1ccc(O)cc1)N1[C@H](c3ccccc3)[C@H](c3ccccc3)OC(=O)[C@H]1[C@@H]2C(=O)Nc1nc2ccccc2s1 | 0.243
15 | CC(C)C(=C=CC[C@@H](O)c1ccc(OCCO)cc1)C[C@@H](O)COCc1ccccc1 | 0.13
16 | O=C1C2C=CC(C(O)Cc3ccccc3)N(n3cnnc3)C2C(=O)N1Cc1ccccc1 (centres undefined) | 0.0769
17 | COCCOC(=O)N1C(=O)[C@@]2(c3cc(C#Cc4ccc(OC)cc4)ccc31)[C@H](c1ccc(O)cc1)N1[C@H](c3ccccc3)[C@H](c3ccccc3)OC(=O)[C@H]1[C@@H]2C(=O)N1CCc2cc(OC)c(OC)cc2C1 | 0.164
18 | COc1cc2c(cc1O)C(C1CC1)N(Cc1sc3ccccc3c1Cl)CC2 (centres undefined) | -0.207
19 | CC(C)C(=C=CC[C@H](O)c1ccc(OCCO)cc1)CCO | 0.803
20 | CC(=O)NCCCC[C@@H]1NC(=O)[C@@H]2C[C@H](C(=O)NCCCCCNC(=O)CS)[C@H](c3cccc(OCCO)c3)N2C1=O | -0.149
21 | NC(=O)NCC#Cc1ccc2c(c1)[C@]1(C(=O)N2)[C@H](c2ccc(O)cc2)N2[C@H](c3ccccc3)[C@H](c3ccccc3)OC(=O)[C@H]2[C@@H]1C(=O)O | -0.763
22 | COc1cc(Br)cc(C(O)C2C=CC3C(=O)N(C)C(=O)C3N2N2CCCCC2)c1OC (centres undefined) | -0.274
23 | COc1ccc(CCNC(=O)[C@@H]2c3ccccc3C(=O)N(Cc3ccccc3Cl)[C@H]2c2ccc(CO)cc2)cc1 | 0.177
24 | CCCCN1CC=CC23O[C@@H]4C=CCCOC(=O)C4[C@H]2C(=O)N(CCCCCCO)[C@@H]3C1=O (some centres undefined) | -0.767
25 | CCOC(=O)C[C@H]1[C@H](OC(=O)c2ccc(C(=O)c3ccccc3)cc2)[C@@H](NC(=O)c2ccccc2)c2cc(OCCCO)ccc2N1C(=O)c1ccc2ccccc2n1 | 0.152
26 | C=CCOC(=O)[C@H]1[C@@H]2C(=O)O[C@@H](c3ccccc3)[C@@H](c3ccccc3)N2[C@@H](c2ccc(OCCOC(=O)[C@H]3C[C@H]4C(=O)N[C@@H](CCCC[N+](C)(C)C)C(=O)N4[C@H]3c3ccc(O)cc3)cc2)[C@]12C(=O)Nc1ccc(I)cc12 | 0.232
27 | CC(CO)N1C(=O)[C@@H]2C3C(=O)OCCC/C=C\[C@H]3OC23C=CCN(C(C)(C)C)C(=O)[C@@H]13 (some centres undefined) | -0.221
28 | CC1CC/C=C\[C@H]2OC34C=CCN(C(C)(C)C)C(=O)[C@H]3N(C(C)CO)C(=O)[C@@H]4C2C(=O)O1 (some centres undefined) | -0.273
29 | COc1ccc(C#Cc2ccc3c(c2)[C@]2(C(=O)N3)[C@H](C(=O)Nc3nc4ccccc4s3)[C@H]3C(=O)O[C@H](c4ccccc4)[C@H](c4ccccc4)N3[C@@H]2c2ccc(O)cc2)cc1 | 0.823
